Screens: PubChem, several laboratories
Compounds with a hit are over-represented: about 0.44% of the library has one in this group of screens.
YopH PTP inh – blocks Yersinia enterocolitica YopH tyrosine phosphatase | inhibition, % (test concentration not listed) | 0.16% of 140,000 active | fluorescence Ex485/Em525; in the data active means inhibition above about 50%
RmlC RmlD mix – mixture blocks RmlC and RmlD coupled enzyme activity; RmlC/RmlD coupled enzyme inhibition, 384-well mixture HTS; inhibition, % at 5.5 µM; 0.39% of 110,000 active; AID 1532; in the data active means inhibition above about 30%, passing the limit was not always enough
RmlCD fluor art – shows fluorescent artifact in RmlC/RmlD assay, dose-response counter-screen; shares compounds with RmlC RmlD mix; RmlC/RmlD assay fluorescence artifact counter-screen; calls only; 96% of 360 active; call rule not given here;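 further: compound alone with no enzyme and no substrates present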
* hit, by the source's call; i = inactive; ? = inconclusive; . = not tested or not shown; + = active, no number.

SMILES	YopH PTP inh	RmlC RmlD mix	RmlCD fluor art
Cc1cc(NCCCn2ccnc2)n2c(nc3ccccc32)c1C#N	35	85*	+
COc1ccc2cc3cc(C(=O)NCCCN4CCOCC4)oc3nc2c1	-33	43*	+
O=C(c1cc2c(ccc3ccccc32)oc1=O)N1CCCC1	-16	3	.
Nc1ccc(-c2nc3ccc(N)cc3o2)cc1	-6	104*	+
C=CCc1cccc2cc(C(=O)Nc3ccc(F)cc3)c(=O)oc12	-43	.	.
CN(C)CCCNS(=O)(=O)c1ccc(N2CCC(c3ccc(Cl)cc3)=N2)cc1	-14	93*	+
CC(C)=C(C#N)c1nc2ccccc2s1	12	-15	.
CCCCNC(=O)c1cc2c(=O)n3cccc(C)c3nc2n(Cc2ccccc2)c1=N	-17	6	.
CCOC(=O)c1cc2c(=O)n3cccc(C)c3nc2n(C)c1=N	-38	.	.
CCOc1cc(N2CCOCC2)c(OCC)cc1NC(=O)c1ccc(OCc2c(C)noc2C)c(OC)c1	-15	.	.
Cc1ccc2c(c1)N(C(=O)c1ccco1)C(C)(C)c1ssc(=S)c1-2	-4	-10	.
CNC(=O)c1ccc(-c2ccc(F)cc2)s1	-16	8	.
Cc1c(N2C(=O)/C(=C3/C(=O)N(C)c4ccccc43)SC2=S)c(=O)n(-c2ccccc2)n1C	-29	-9	.
CC(=O)Oc1cc2oc(=O)c3c(c2cc1Cl)CCC3	-28	.	+
O=C(NC1CCCC1)C1CCCN1S(=O)(=O)c1cccc2cccnc12 (centres undefined)	-38	5	.
CN(C)CCNC(=O)c1coc(=O)c(Br)c1	-6	62*	+
COC(=O)C1=CN(CCCN2CCCC2=O)C=C(C(=O)OC)C1c1ccccc1C(F)(F)F	-14	68*	+
O=C(c1ccco1)N1CCN(C(=O)c2cc3c(s2)-c2ccccc2OC3)CC1	-7	46*	+
CCOC(=O)c1nn(-c2ccc(Cl)cc2)c2nc(CC)c(C#N)c(=O)n12	-19	85*	+
Cc1cc([N+](=O)[O-])ccc1N(C)C	-23	.	.
CC(=O)Nc1nonc1NC(C)=O	-5	-9	.
Cc1noc(NS(=O)(=O)c2ccc(NC(=O)COc3ccc(Cl)cc3Cl)cc2)c1C	-31	.	.
COCCn1c(SCC(=O)Nc2ccc(NC(=O)c3ccco3)c(OC)c2)nc2ccccc2c1=O	6	-12	.
FC(F)(F)c1ccc(Oc2ccc3cc(Br)ccc3c2)nc1	-13	.	.
COc1ccc(OC)c(/C=N/NC(=O)CC2C(=O)NN=C2C)c1 (centres undefined)	-1	54*	+
SMILES	YopH PTP inh	RmlC RmlD mix	RmlCD fluor art
CCCCCCC(=O)c1c(C)[nH]c(C(=O)OCC)c1C	-5	25	.
CCCc1c(C)c(C#N)c2nc3ccccc3n2c1NCCCN1CCOCC1	-26	8	.
CC(C)C(NC(=O)c1ccccc1)C(=O)N/N=C\c1ccco1 (centres undefined)	-2	.	.
Cc1cccn2c(=O)c3cc(C(=O)NCC4CCCO4)c(=N)n(CCN4CCOCC4)c3nc12 (centres undefined)	-20	.	.
CC(C)(C)C(=O)[C@@H]1[C@@H]2C(=O)N(C3CCCCC3)C(=O)[C@@H]2[C@H]2c3ccccc3C=CN12	-7	.	.
CCn1c2ccccc2c2nnc(SCC(=O)NC(CC(C)C)C(=O)OC)nc21 (centres undefined)	1	-4	.
CC(C)NC(=S)N/N=C/c1cc(Br)ccc1O	-28	.	.
COc1ccccc1C(=O)NCCCN1CCCC1=O	3	-11	.
Cc1ccc(CNC(=O)CS(=O)(=O)CC(=O)O)cc1	-2	14	.
Nc1ccc(-c2nc3c(Cl)c(N)ccc3[nH]2)cc1	-11	116*	+
N#Cc1c(-c2ccco2)cc(-c2cccnc2)nc1N	-51	?	.
CCc1cc(=O)oc2cc(OC(C)=O)cc(OC(C)=O)c12	-19	.	+
CCCn1c(=N)c(C(=O)NCC2CCCO2)cc2c(=O)n3cccc(C)c3nc21 (centres undefined)	-44	87*	+
O=C1CC(N(O)c2ccccc2)C(=O)N1c1cc(Cl)cc(Cl)c1 (centres undefined)	-29	-11	.
CC1=Nc2nc(N3CCCCC3)c(C#N)c3c4c(nc(c23)N1)N(c1ccc(C(C)C)cc1)C(=O)C4	-29	.	.
O=C(c1ccc(F)cc1)n1ccc(-c2cnc(-c3ccccc3)s2)n1	-8	80*	+
COCCn1c(=N)c(C(=O)NCCc2ccccc2)cc2c(=O)n3cccc(C)c3nc21	2	58*	+
Cc1ccc(-n2c(SCC(=O)Nc3ccc4c(c3)OCCO4)nnc2-c2ccco2)cc1	-17	17	.
CC(=O)Nc1ccc(S(=O)(=O)N(Cc2ccccc2)C(C)C)cc1	3	-11	.
O=C(COC(=O)c1ccncc1)Nc1cc(Cl)c(Cl)cc1Cl	-14	.	.
O=S(=O)(NCC(c1cccnc1)N1CCN(Cc2ccccc2)CC1)c1ccccc1 (centres undefined)	-30	-4	.
